Screens (PubChem BioAssay)
This is a sample that favours compounds with a hit; in the whole collection about 2.4% have one here.
Tb PGK inh: qHTS Assay to Find Inhibitors of Phosphoglycerate Kinase. PGK/GAPDH coupled, Kinase-Glo luminescence, 60 min. Phosphoglycerate kinase, glycosomal (Trypanosoma brucei brucei), P07378. Potency, µM (doses to about 57.5 µM), without a hit: at the top dose activity change, negative = inhibition, actives largely listed as inhibitors. AID 602233, 2012. actives 0.043% (n = 380,000); also: % is scaled to controls: 0 for no effect and ±100 for the full control effect; nearly all actives have a fitted effect of over 60% in size
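Recombinant glycosomal PGK reaction used 1,3-bisphosphoglycerate generated in-well by GAPDH (100nM final) in 100mM TEA pH 7.6, 5mM MgCl2, 0.01% Tween-20. After 60 minutes at room temperature, ATP was read by Kinase-Glo Plus luminescence end-point.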
ELG1 DNA repair: qHTS screen for small molecules that inhibit ELG1-dependent DNA repair in human embryonic kidney (HEK293T) cells expressing luciferase-tagged ELG1. HEK293T ELG1-luciferase reporter, luminescence, 16 h; DNA damage induced by 5-fluorouridine. Potency, µM (titrated, usually from 46.1 µM), for the others: top-dose activity change, negative = inhibition, usual class: inhibitors. actives 2.3% (n = 330,000); also: % is scaled to controls: 0 for no effect and ±100 for the full control effect; nearly all actives have a fitted effect of over 55% in size
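DMSO vehicle served as the neutral condition. Each well held 2,000 cells given 5-fluorouridine plus compound; after 16 hr at 37 °C/5% CO2, ONE-Glo was added and luciferase measured 30 min later.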
Tb PFK inh: qHTS Assay to Find Inhibitors of T. brucei phosphofructokinase | Potency, µM (doses to about 57.5 µM), without a hit: top-dose activity, negative = inhibition, usual class: inhibitors | actives 0.17% (n = 330,000) | T. brucei PFK, ADP-Glo luminescence;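 also: 0% = uninhibited 1x PFK enzyme wells and -100% = no-enzyme wells; nearly all actives have a fitted effect of over 60% in size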
Target sequence (O15648 whole entry, looked up): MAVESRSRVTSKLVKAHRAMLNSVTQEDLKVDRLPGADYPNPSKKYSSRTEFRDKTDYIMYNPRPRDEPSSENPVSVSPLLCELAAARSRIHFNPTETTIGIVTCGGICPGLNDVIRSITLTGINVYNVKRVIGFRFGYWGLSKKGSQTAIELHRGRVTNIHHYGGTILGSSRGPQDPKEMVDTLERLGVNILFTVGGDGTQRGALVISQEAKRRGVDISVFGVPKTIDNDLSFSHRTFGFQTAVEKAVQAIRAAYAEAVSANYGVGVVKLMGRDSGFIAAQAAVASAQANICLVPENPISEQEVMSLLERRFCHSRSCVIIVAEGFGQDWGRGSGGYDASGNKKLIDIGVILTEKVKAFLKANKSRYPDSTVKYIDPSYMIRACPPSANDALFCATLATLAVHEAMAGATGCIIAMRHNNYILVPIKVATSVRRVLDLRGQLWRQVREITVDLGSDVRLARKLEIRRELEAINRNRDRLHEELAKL
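Activity is normalized to no-enzyme wells (full inhibition) and 1.25 nM enzyme wells (no inhibition). Reaction: 0.5 mM F6P, 0.1 mM ATP, 45 min RT, ADP-Glo luminescence; concentration-response curves fitted and classed by quality.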
PKM2 activator: qHTS Assay for Activators of Human Muscle isoform 2 Pyruvate Kinase; Potency, µM (titrated, usually from 57.5 µM), for inactives: top-dose activation, most hits filed as activators; purified PKM2, Kinase-Glo ATP luminescence, activation; response scale: 0% is enzyme alone, no compound; Pyruvate kinase PKM (Homo sapiens), P14618; actives 0.34% (n = 260,000); AID 1631, 2009; also: % is scaled to controls: 0 for no effect and ±100 for the full control effect; nearly all actives have a fitted effect of over 55% in size
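Purified hPK-M2 (>95% pure) converted ADP (0.1 mM final) to ATP with 0.5 mM PEP in 50 mM imidazole pH7.2, KCl, MgCl2, Tween 20, BSA; 1 h at room temperature. ATP detected by Kinase-Glo luminescence.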
Rango-impB inh: qHTS Assay for Inhibitors of Rango (Ran-regulated importin-beta cargo) - Importin beta complex formation. Potency, µM (doses to about 92.2 µM), for inactives: top-dose inhibition of complex formation. Importin subunit beta-1 (Homo sapiens), Q14974. Rango CFP/YFP FRET sensor + importin beta, 45 min. actives 0.031% (n = 340,000); calls by dose curve;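 also: 0% = DMSO wells and 100% = buffer wells lacking importin beta; nearly all actives have a fitted effect of over 15% in size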
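Inhibition scored from the CFP 486 nm/YFP 530 nm FRET ratio 45 min after adding 0.125 microM importin beta to 50 nM Rango biosensor preincubated 5 min with compound (room temperature, PBS with DTT, Tween-20, BSA). No-importin wells as positive control.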
Rango release inh: qHTS Assay for Inhibitors of RanGTP induced Rango (Ran-regulated importin-beta cargo) - Importin beta complex dissociation; Potency, µM (series often up to 46.1 µM), inactives show top-dose activity change, negative = inhibition; Biochemical FRET Rango-importin beta, RanGTP-induced dissociation; actives 0.071% (n = 340,000); Snurportin-1 (Homo sapiens) + GTP-binding nuclear protein Ran (Homo sapiens) + Importin …; calls by dose curve; also: % of control where 0% means no effect; nearly all actives have a fitted effect of over 45% in size
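Recombinant Rango FRET biosensor (EYFP–snurportin 1 IBB–cerulean CFP10) at 0.1 uM premixed with 0.25 uM importin beta in PBS, 1 mM DTT, 0.02% Tween-20, 0.1% BSA. Compound added 5 min; RanGTP-RCC1 (0.6 uM Ran, 2 mM GTP, 0.2 uM RCC1) then triggers release, read at 45 min.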
* = called active by the depositor; i = inactive; ? = inconclusive; . = not tested or not shown. Unless noted, calls follow the shape of the dose curve; as a rule, active = well fitted curve in the direction sought with a large enough effect; inconclusive = small, poorly fitted or top-dose-only effect, or another doubt; inactive = no such curve, though single readings can be large; an effect the other way counts as inactive or inconclusive. Potency is read from the fitted curve at half-maximal effect.

SMILES | Tb PGK inh | ELG1 DNA repair | Tb PFK inh | PKM2 activator | Rango-impB inh | Rango release inh
O=Cc1ccc(O)c2ncccc12 | -3% | 2.3µM* | 1% | 25% | ? | ?
CNC(=O)c1c[nH]c2ccc(S(=O)(=O)Nc3cccc(Cl)c3C)cc2c1=O | 6% | . | -7% | . | . | .
CCc1ccccc1NC(=O)Cn1c(=O)n(Cc2ccccc2)c(=O)c2c(C)c(C(=O)N(C)C)sc21 | -6% | . | . | . | . | .
CCCCNc1cc(C)nc(NCc2ccccc2)n1 | -10% | 15µM* | 0% | 8% | 2% | 19%
COc1ccc(-n2c(-c3cc(-c4ccccc4)sc3N)n[nH]c2=S)cc1 | i | 10% | -5% | 1% | 1% | 1%
CCOC(=O)Cn1nnnc1CN(Cc1ccc(OC)cc1)Cc1cc2cc(CC)ccc2[nH]c1=O | -10% | ? | 3% | 2% | 2% | 1%
Cc1cccc(N2CCN(C(=O)c3cccc(N4C(=O)C5CC=CC(C)C5C4=O)c3)CC2)c1C (stereo not given) | -4% | 23µM* | -2% | -1% | ? | 0%
COc1cccc(-c2nn(-c3ccc(C)cc3)cc2C(=O)N(C)CC(=O)Nc2cccc(F)c2)c1 | 0% | 13µM* | -2% | . | -1% | 8%
Cc1[nH]c(=O)[nH]c1C(=O)CCCCC(=O)O | -3% | 16% | -9% | 5% | 4% | -2%
CCOC(=O)c1cnc(-n2nc(C)cc2C)nc1NNc1nc(-c2ccccc2)cc(-c2ccccc2)n1 | 10% | 5.2µM* | -1% | -3% | 2% | 21%
COc1ccc(-c2nc(SCC(=O)NCc3ccco3)c(-c3ccccc3)[nH]2)cc1OC | -5% | 9.2µM* | 5% | 5% | 0% | 14%
O=c1c(-c2ccco2)[n+]([O-])c2ccccc2n1OCc1ccccc1[N+](=O)[O-] | -7% | 23µM* | -1% | 6% | ? | -25%
Nc1cccc2nc3ccccc3cc12 | i | 23µM* | -14% | 3% | -3% | ?
Cc1ccc2onc(CC(=O)N(C)c3ccccc3)c2c1 | -4% | . | . | . | . | .
CCOc1ccc(Br)cc1CN(CC)CC | -6% | -4% | 2% | 6% | 1% | 7%
c1ccc(CNc2ncnc3c2oc2ccccc23)nc1 | -3% | ? | 0% | -2% | ? | -8%
CNC(=O)C[C@@H]1C(=O)N(CCc2ccccc2)CC1(C)C | 0% | . | . | . | . | .
O=C(CSc1nnc(-c2cccnc2)s1)Nc1cccc(C(=O)O)c1 | 3% | 3% | -9% | -13% | -1% | 0%
Cc1cc(N/N=C/c2ccc(O)cc2)nc(NS(=O)(=O)c2ccccc2)n1 | 25µM* | -23% | ? | 12% | -4% | -9%
CC(C)(C)c1ccc(C(=O)Nc2ccc(N3CCOCC3)cc2)cc1 | i | 18µM* | 0% | 1% | -2% | 13%
O=C(Nc1nc(-c2ccc(S(=O)(=O)N3CCCC3)cc2)cs1)c1cccs1 | -10% | 8.2µM* | -23% | 9% | 0% | 8%
Cc1cc2nn(-c3ccc(F)cc3)nc2cc1N | -11% | ? | 1% | -1% | ? | 9.2µM*
CCN(CC)S(=O)(=O)c1cccc(NC(=O)C(=O)c2c(-c3ccccc3)cc3ccccn23)c1 | i | 16µM* | -2% | 2% | 1% | -15%
COc1ccc(S(=O)(=O)N(CC(=O)Nc2ccc(OC)cc2OC)c2ccc(Cl)cc2)cc1 | i | . | . | . | . | .
CCC1(CC)C(=O)C2=C3C1[C@H](C(=O)OC)C=C(C(=O)OC)C[C@H]3n1c(=O)n(-c3ccccc3)c(=O)n1[C@H]2C (stereo not given in full) | 9% | . | . | . | 7% | -13%
SMILES | Tb PGK inh | ELG1 DNA repair | Tb PFK inh | PKM2 activator | Rango-impB inh | Rango release inh
Fc1ccc(Nc2nnc(C(F)(F)F)s2)cc1Cl | 1% | ? | -22% | -2% | -2% | 5%
CC12CC3CC(C)(C1)CC(C(=O)NCc1cccnc1)(C3)C2 | i | -6% | -4% | 3% | 4% | -5%
CCCOc1nc2c(c(=O)n(C)c(=O)n2C)n1Cc1cccc2ccccc12 | . | 16µM* | 2% | 3% | -2% | 4%
Nc1ncccc1C(=O)OCC(=O)N1CCN(S(=O)(=O)c2ccc(Cl)cc2)CC1 | -2% | 9.2µM* | -2% | . | 0% | 11%
COc1ccccc1Nc1nc(NCCO)nc(N)c1[N+](=O)[O-] | -7% | -24% | 13% | 14% | 2% | 8%
COCc1c(Br)c(C)nc2sc3c(=O)[nH]nnc3c12 | -1% | -26% | -6% | . | 1% | -4%
O=C(CSc1ccc2ccccc2n1)N/N=C/c1ccccc1O | -3% | 16µM* | 0% | . | 1% | 10%
Cc1cccc(-c2nc(Nc3cccc(O)c3)c3ccccc3n2)c1 | -2% | ? | 0% | . | 0% | 1%
CC(=O)Nc1ccc(S(=O)(=O)N(Cc2ccco2)Cc2cc3ccccc3[nH]c2=O)cc1 | -8% | ? | 2% | . | -2% | 7%
COc1ccc2oc(=O)c(C(=O)Nc3cccc(C)c3)cc2c1 | 4% | ? | 0% | 0% | 7% | -1%
O=C(Nc1ccc2c(c1)OCO2)c1ccc(Br)c(S(=O)(=O)N2CCCC2)c1 | -6% | 21µM* | 0% | -19% | 0% | 0%
Cc1ccc(S(=O)(=O)N(CC(=O)N=Nc2c(O)[nH]c3ccccc23)c2cccc(C)c2)cc1 | -2% | 21µM* | 0% | -5% | 11% | 17%
CCC/C=C(\CCC)C(NS(=O)(=O)c1ccccc1)c1ccc(C(F)(F)F)cc1 (stereo not given) | . | . | . | 9% | . | .
